Measured values: PubChem BioAssay AID1159580 (chemical genetic matrix, 2015)
The campaign covered roughly 5,500 compounds. About 2,000 (36%) were called active. Inconclusive results (about 18%) are left out. No stated cut-off is given here; in the data, active means normalized growth mostly below about 0.91 (no sharp cut-off); inconclusive means no clear call, values can overlap the other calls; inactive means mostly above about 0.92. Some of the results follow.

Assay: chemical genetic growth profiling, strain panel (AID 1159580);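 further: tested at 20 µM; growth read once vehicle control cultures reached saturation at 30 °C; 1 = growth at the plate median or of vehicle wells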
Settings: growth OD
[1] = S. cerevisiae deletion strains, locus YDL101C, strain DUN1, stronger effect = lower value
[2] = S. cerevisiae deletion strains, locus YHR030C, strain SLT2, stronger effect = lower value

Measured: normalized growth

COc1cc(C(=O)Oc2c(Cl)cc(Cl)cc2C=Nc2cccc(C(F)(F)F)c2)cc(OC)c1OC
active: S. cerevisiae deletion strains, locus YDL214C, strain PRR2, stronger effect = lower value 0.627 | S. cerevisiae deletion strains, locus YDR477W, strain SNF1, stronger effect = lower value 0.589 | S. cerevisiae deletion strains, locus YER123W, strain YCK3, stronger effect = lower value 0.422 | S. cerevisiae deletion strains, locus YER133W, strain GLC7, stronger effect = lower value 0.585 | S. cerevisiae deletion strains, locus YFR019W, strain FAB1, stronger effect = lower value 0.702 | S. cerevisiae deletion strains, locus YGR040W, strain KSS1, stronger effect = lower value 0.636 | S. cerevisiae deletion strains, locus YGR052W, strain FMP48, stronger effect = lower value 0.556 | S. cerevisiae deletion strains, locus YGR092W, strain DBF2, stronger effect = lower value 0.308 | [2] 0.363 | S. cerevisiae deletion strains, locus YHR079C, strain IRE1, stronger effect = lower value 0.388 | S. cerevisiae deletion strains, locus YHR082C, strain KSP1, stronger effect = lower value 0.484 | S. cerevisiae deletion strains, locus YHR205W, strain SCH9, stronger effect = lower value 0.465 | S. cerevisiae deletion strains, locus YJL095W, strain BCK1, stronger effect = lower value 0.421 | S. cerevisiae deletion strains, locus YJL157C, strain FAR1, stronger effect = lower value 0.617 | S. cerevisiae deletion strains, locus YJR066W, strain TOR1, stronger effect = lower value 0.368 | S. cerevisiae deletion strains, locus YKL048C, strain ELM1, stronger effect = lower value 0.78 | S. cerevisiae deletion strains, locus YKL067W, strain YNK1, stronger effect = lower value 0.605 | S. cerevisiae deletion strains, locus YKL101W, strain HSL1, stronger effect = lower value 0.648 | S. cerevisiae deletion strains, locus YKL203C, strain TOR2, stronger effect = lower value 0.693 | S. cerevisiae deletion strains, locus YLR113W, strain HOG1, stronger effect = lower value 0.488 | S. cerevisiae deletion strains, locus YLR133W, strain CKI1, stronger effect = lower value 0.626 | S. cerevisiae deletion strains, locus YLR403W, strain SFP1, stronger effect = lower value 0.473 | S. cerevisiae deletion strains, locus YML070W, strain DAK1, stronger effect = lower value 0.583 | S. cerevisiae deletion strains, locus YMR205C, strain PFK2 (second series), stronger effect = lower value 0.656 | S. cerevisiae deletion strains, locus YNL020C, strain ARK1, stronger effect = lower value 0.594 | S. cerevisiae deletion strains, locus YNL183C, strain NPR1, stronger effect = lower value 0.497 | S. cerevisiae deletion strains, locus YNL307C, strain MCK1 (second series), stronger effect = lower value 0.555 | S. cerevisiae deletion strains, locus YOL136C, strain PFK27, stronger effect = lower value 0.548 | S. cerevisiae deletion strains, locus YOR061W, strain CKA2, stronger effect = lower value 0.576 | S. cerevisiae deletion strains, locus YOR119C, strain RIO1, stronger effect = lower value 0.597 | S. cerevisiae deletion strains, locus YOR231W, strain MKK1, stronger effect = lower value 0.465 | S. cerevisiae deletion strains, locus YPL031C, strain PHO85, stronger effect = lower value 0.574 | S. cerevisiae deletion strains, locus YPL153C, strain RAD53, stronger effect = lower value 0.578 | S. cerevisiae deletion strains, locus YPL204W, strain HRR25, stronger effect = lower value 0.562 | S. cerevisiae deletion strains, locus YPL256C, strain CLN2, stronger effect = lower value 0.443
inactive: S. cerevisiae deletion strains, locus YAR019C, strain CDC15, stronger effect = lower value 0.977 | S. cerevisiae deletion strains, locus YBL105C, strain PKC1, stronger effect = lower value 0.976 | S. cerevisiae deletion strains, locus YBR135W, strain CKS1, stronger effect = lower value 0.971 | S. cerevisiae deletion strains, locus YBR136W, strain MEC1, stronger effect = lower value 0.973 | S. cerevisiae deletion strains, locus YBR160W, strain CDC28, stronger effect = lower value 0.968 | S. cerevisiae deletion strains, locus YDL017W, strain CDC7, stronger effect = lower value 0.974 | S. cerevisiae deletion strains, locus YDL028C, strain MPS1, stronger effect = lower value 0.962 | [1] 0.986 | S. cerevisiae deletion strains, locus YDL108W, strain KIN28, stronger effect = lower value 0.966 | S. cerevisiae deletion strains, locus YDL132W, strain cdc53, stronger effect = lower value 0.963 | S. cerevisiae deletion strains, locus YDR052C, strain DBF4, stronger effect = lower value 0.983 | S. cerevisiae deletion strains, locus YDR054C, strain cdc34, stronger effect = lower value 0.959 | S. cerevisiae deletion strains, locus YDR226W, strain ADK1, stronger effect = lower value 0.965 | S. cerevisiae deletion strains, locus YFL009W, strain cdc4, stronger effect = lower value 0.957 | S. cerevisiae deletion strains, locus YFL029C, strain CAK1, stronger effect = lower value 0.978 | S. cerevisiae deletion strains, locus YFR003C, strain YPI1, stronger effect = lower value 0.972 | S. cerevisiae deletion strains, locus YFR028C, strain CDC14, stronger effect = lower value 0.951 | S. cerevisiae deletion strains, locus YIL147C, strain SLN1, stronger effect = lower value 0.972 | S. cerevisiae deletion strains, locus YJL128C, strain PBS2, stronger effect = lower value 0.917 | S. cerevisiae deletion strains, locus YJR016C, strain ILV3, stronger effect = lower value 0.986 | S. cerevisiae deletion strains, locus YJR066W, strain TOR1 (second series), stronger effect = lower value 0.775 | S. cerevisiae deletion strains, locus YKL193C, strain SDS22, stronger effect = lower value 0.971 | S. cerevisiae deletion strains, locus YMR001C, strain CDC5, stronger effect = lower value 0.975 | S. cerevisiae deletion strains, locus YMR277W, strain FCP1, stronger effect = lower value 0.97 | S. cerevisiae deletion strains, locus YNL006W, strain LST8, stronger effect = lower value 0.981 | S. cerevisiae deletion strains, locus YNL161W, strain CBK1, stronger effect = lower value 0.977 | S. cerevisiae deletion strains, locus YNL207W, strain RIO2, stronger effect = lower value 0.982 | S. cerevisiae deletion strains, locus YNL222W, strain SSU72, stronger effect = lower value 0.969 | S. cerevisiae deletion strains, locus YOL078W, strain AVO1, stronger effect = lower value 0.969 | S. cerevisiae deletion strains, locus YOR329C, strain SCD5, stronger effect = lower value 0.978 | S. cerevisiae deletion strains, locus YPL209C, strain IPL1, stronger effect = lower value 0.976 | S. cerevisiae deletion strains, locus YPR025C, strain CCL1, stronger effect = lower value 0.966 | S. cerevisiae deletion strains, locus YPR106W, strain ISR1, stronger effect = lower value 0.965 | S. cerevisiae deletion strains, locus YPR111W, strain DBF20, stronger effect = lower value 0.931 | S. cerevisiae deletion strains, strain NNK1, stronger effect = lower value 0.98 | S. cerevisiae deletion strains, strain TSCII, stronger effect = lower value 0.967

COC(=O)c1cc(OC)c(OC)cc1NS(=O)(=O)c1ccc(C)cc1
inactive: S. cerevisiae deletion strains, locus YAL013W, strain DEP1, stronger effect = lower value 1.01 | S. cerevisiae deletion strains, locus YBR229C, strain ROT2, stronger effect = lower value 0.996 | [1] 0.994 | S. cerevisiae deletion strains, locus YDR150W, strain NUM1, stronger effect = lower value 0.933 | S. cerevisiae deletion strains, locus YEL061C, strain CIN8, stronger effect = lower value 1.01 | S. cerevisiae deletion strains, locus YGR078C, strain PAC10, stronger effect = lower value 0.989 | [2] 0.959 | S. cerevisiae deletion strains, locus YHR087W, strain rtc3, stronger effect = lower value 1 | S. cerevisiae deletion strains, locus YJR043C, strain POL32, stronger effect = lower value 0.985 | S. cerevisiae deletion strains, locus YJR075W, strain HOC1, stronger effect = lower value 0.991 | S. cerevisiae deletion strains, locus YKL190W, strain CNB1, stronger effect = lower value 1 | S. cerevisiae deletion strains, locus YLR039C, strain RIC1, stronger effect = lower value 0.961 | S. cerevisiae deletion strains, locus YLR058C, strain SHM2 (second series), stronger effect = lower value 1.01 | S. cerevisiae deletion strains, locus YLR085C, strain ARP6, stronger effect = lower value 1.03 | S. cerevisiae deletion strains, locus YLR262C, strain YPT6, stronger effect = lower value 0.891 | S. cerevisiae deletion strains, locus YML094W, strain GIM5, stronger effect = lower value 1.03 | S. cerevisiae deletion strains, locus YMR219W, strain ESC1, stronger effect = lower value 1 | S. cerevisiae deletion strains, locus YMR263W, strain SAP30, stronger effect = lower value 0.971 | S. cerevisiae deletion strains, locus YMR307W, strain GAS1, stronger effect = lower value 0.959 | S. cerevisiae deletion strains, locus YNL153C, strain GIM3, stronger effect = lower value 0.987 | S. cerevisiae deletion strains, locus YNL298W, strain CLA4 (second series), stronger effect = lower value 0.962 | S. cerevisiae deletion strains, locus YNL322C, strain KRE1, stronger effect = lower value 1 | S. cerevisiae deletion strains, locus YNR030W, strain Alg12, stronger effect = lower value 0.996 | S. cerevisiae deletion strains, locus YPL055C, strain LGE1, stronger effect = lower value 0.894 | S. cerevisiae deletion strains, locus YPL241C, strain CIN2, stronger effect = lower value 1.01 | S. cerevisiae deletion strains, locus YPR135W, strain CTF4, stronger effect = lower value 0.93 | S. cerevisiae strains, strain wild type, stronger effect = lower value 0.99
